# Measurements taken from PubChem BioAssay (NCI).
# Compounds without any hit were thinned out: in the full panel of roughly 79,000, 15% have a hit. Values without a mark were called inactive. Activity calls are given as the source filed them. Rule as the data show it: active = growth inhibition above about 70%; inactive = the rest.
# Experiments:
# [1] = NCI Yeast Anticancer Drug Screen. Data for the rad50 strain (AID 155);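 also: 0% = growth of vehicle-only cultures of the same strain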; conditions: S. cerevisiae rad50 strain growth inhibition, hits give high values
# Outline: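 Vehicle-treated cultures provide the reference for the growth inhibition reported for compound-exposed, repair-deficient yeast.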
# [2] = NCI Yeast Anticancer Drug Screen. Data for the mec2-1 strain (AID 157); conditions: S. cerevisiae mec2-1 strain, hits give high values
# Outline: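 Using mec2-1 yeast: add compound, measure growth, express inhibition versus vehicle-treated cultures.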
# [3] = NCI Yeast Anticancer Drug Screen. Data for the sgs1 mgt1 strain (AID 161);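 also: 0% = growth of cultures given vehicle only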; conditions: S. cerevisiae sgs1 mgt1 strain, hits give high values
# Outline: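 This yeast growth screen uses a strain with defined DNA-repair lesions; compound-treated growth is compared with vehicle-treated growth.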
# [4] = NCI Yeast Anticancer Drug Screen. Data for the cln2 rad14 strain (AID 165);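 also: 0% = growth equal to vehicle treated cultures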; conditions: S. cerevisiae cln2 rad14 strain, hits give high values
# Outline: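 Yeast strain cln2 rad14, bearing defects in cell cycle control and DNA repair, serves as the test system; values reflect growth inhibition compared with vehicle.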
# [5] = NCI Yeast Anticancer Drug Screen. Data for the mlh1 rad18 strain (AID 175); conditions: S. cerevisiae mlh1 rad18 strain growth inhibition, hits give high values
# Outline: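 Steps: expose repair-defective yeast to compound; measure growth; express inhibition against vehicle-treated controls.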
# [6] = NCI Yeast Anticancer Drug Screen. Data for the bub3 strain (AID 167); conditions: S. cerevisiae bub3 mutant strain, hits give high values
# Outline: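 Mutant yeast screening strain plus compound; vehicle-treated cultures serve as the 0% inhibition reference.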
# [7] = at 5.0 µM (retest, dose inferred, filed as 0.5)
# [8] = at 50.0 µM (retest, dose inferred, filed as 5.0)
compound,measurement,setting,value
N#CC(C#N)N=Nc1cc(Cl)ccc1Cl,growth inhibition,[1]; [7],20%
same,growth inhibition,[1]; [8],93% (active)
same,growth inhibition,[2]; [7],13%
same,growth inhibition,[2]; [8],87% (active)
same,growth inhibition,[3]; [7],16%
same,growth inhibition,[3]; [8],99% (active)
same,growth inhibition,[4]; [7],8%
same,growth inhibition,[4]; [8],87% (active)
same,growth inhibition,[5]; [7],-2%
same,growth inhibition,[5]; [8],92% (active)
N#CC(c1ccccc1)c1cccc2ccccc12 (stereo not drawn),growth inhibition,[1]; [7],5%
same,growth inhibition,[1]; [8],68%
same,growth inhibition,[2]; [7],3%
same,growth inhibition,[2]; [8],35%
same,growth inhibition,[3]; [7],1%
same,growth inhibition,[3]; [8],74% (active)
same,growth inhibition,[4]; [7],-4%
same,growth inhibition,[4]; [8],-4%
same,growth inhibition,[6]; [7],7%
same,growth inhibition,[6]; [8],59%
same,growth inhibition,[5]; [7],-25%
same,growth inhibition,[5]; [8],56%
COc1c(OC(C)=O)c(OC(C)=O)cc2c1-c1ccc(SC)c(=O)cc1C(NC(C)=O)CC2 (stereo not drawn),growth inhibition,[1]; at 50.0 µM unless noted,23.2%
same,growth inhibition,[2]; at 50.0 µM unless noted,3.5%
same,growth inhibition,[3]; at 50.0 µM unless noted,-28.8%
same,growth inhibition,[4]; at 50.0 µM unless noted,-24.6%
same,growth inhibition,[6]; at 50.0 µM unless noted,-33.8%
CCC/C(=N\NC(=S)N1CCN(c2ccccn2)CC1)c1ccccn1,growth inhibition,[1]; at 50.0 µM unless noted,87.3% (active)
same,growth inhibition,[2]; at 50.0 µM unless noted,90.3% (active)
same,growth inhibition,[3]; at 50.0 µM unless noted,88.8% (active)
same,growth inhibition,[4]; at 50.0 µM unless noted,80.5% (active)
same,growth inhibition,[6]; at 50.0 µM unless noted,20.9%
CC(=O)OC(C)C(=O)NCC(C)O (stereo not drawn),growth inhibition,[1]; [7],-1%
same,growth inhibition,[1]; [8],3%
same,growth inhibition,[2]; [7],-2%
same,growth inhibition,[2]; [8],0%
same,growth inhibition,[3]; [7],-2%
same,growth inhibition,[3]; [8],9%
same,growth inhibition,[4]; [7],-1%
same,growth inhibition,[4]; [8],-7%
same,growth inhibition,[6]; [7],5%
same,growth inhibition,[6]; [8],7%
same,growth inhibition,[5]; [7],-33%
same,growth inhibition,[5]; [8],20%
CC(C)C(C)(C)c1ccc(O)cc1,growth inhibition,[1]; [7],-34%
same,growth inhibition,[1]; [8],70% (active)
same,growth inhibition,[2]; [7],-2%
same,growth inhibition,[2]; [8],68%
same,growth inhibition,[3]; [7],3%
same,growth inhibition,[3]; [8],75% (active)
same,growth inhibition,[4]; [7],2%
same,growth inhibition,[4]; [8],26%
same,growth inhibition,[6]; [7],2%
same,growth inhibition,[6]; [8],61%
same,growth inhibition,[5]; [7],2%
same,growth inhibition,[5]; [8],74% (active)
CC(=O)O[C@H]1C(=O)[C@@]2(C)C(C(OC(=O)c3ccccc3)[C@]3(O)CC(OC(=O)[C@H](OC(=O)CCC(=O)O)C(NC(=O)c4ccccc4)c4ccccc4)C(C)=C1C3(C)C)C1(OC(C)=O)COC1C[C@@H]2OC(=O)CCC(=O)O (stereo partly drawn),growth inhibition,[1]; at 50.0 µM unless noted,29.6%
same,growth inhibition,[2]; at 50.0 µM unless noted,-5.45%
same,growth inhibition,[3]; at 50.0 µM unless noted,-25.4%
same,growth inhibition,[4]; at 50.0 µM unless noted,-7.4%
same,growth inhibition,[6]; at 50.0 µM unless noted,-8.05%
C/C(=N\NC(=S)N1CCN(c2ccccn2)CC1)c1cccc(C)n1,growth inhibition,[1]; at 50.0 µM unless noted,90.3% (active)
same,growth inhibition,[2]; at 50.0 µM unless noted,92.7% (active)
same,growth inhibition,[3]; at 50.0 µM unless noted,91.8% (active)
same,growth inhibition,[4]; at 50.0 µM unless noted,91.3% (active)
same,growth inhibition,[6]; at 50.0 µM unless noted,89.5% (active)
Oc1ccc(Cc2ccccc2Cl)c(O)c1,growth inhibition,[1]; [7],1%
same,growth inhibition,[1]; [8],99% (active)
same,growth inhibition,[2]; [7],-4%
same,growth inhibition,[2]; [8],99% (active)
same,growth inhibition,[3]; [7],-3%
same,growth inhibition,[3]; [8],99% (active)
same,growth inhibition,[4]; [7],1%
same,growth inhibition,[4]; [8],98% (active)
same,growth inhibition,[6]; [7],-1%
same,growth inhibition,[6]; [8],99% (active)
same,growth inhibition,[5]; [7],-22%
same,growth inhibition,[5]; [8],98% (active)
CCc1nc(Cl)nc(Cl)c1Cl,growth inhibition,[1]; at 50.0 µM unless noted,-9.1%
same,growth inhibition,[2]; at 50.0 µM unless noted,-17.1%
same,growth inhibition,[3]; at 50.0 µM unless noted,-18.2%
same,growth inhibition,[4]; at 50.0 µM unless noted,0.2%
same,growth inhibition,[6]; at 50.0 µM unless noted,-8.5%
COc1cc(-c2cc(=O)c3c(O)c(OC)c(OC)c(OC)c3o2)cc(OC)c1OC,growth inhibition,[1]; at 50.0 µM unless noted,-9.45%
same,growth inhibition,[2]; at 50.0 µM unless noted,-2.7%
same,growth inhibition,[3]; at 50.0 µM unless noted,-10.8%
same,growth inhibition,[4]; at 50.0 µM unless noted,-10%
same,growth inhibition,[6]; at 50.0 µM unless noted,-20.8%
O=C(O)/C=C\C(=O)Nc1cccc2ccccc12,growth inhibition,[1]; [7],4%
same,growth inhibition,[1]; [8],60%
same,growth inhibition,[2]; [7],-1%
same,growth inhibition,[2]; [8],30%
same,growth inhibition,[3]; [7],7%
same,growth inhibition,[3]; [8],88% (active)
same,growth inhibition,[4]; [7],-1%
same,growth inhibition,[4]; [8],8%
same,growth inhibition,[6]; [7],-1%
same,growth inhibition,[6]; [8],42%
same,growth inhibition,[5]; [7],-35%
same,growth inhibition,[5]; [8],25%
CCCCNc1ccc(Nc2ccccc2)cc1,growth inhibition,[1]; [7],1%
same,growth inhibition,[1]; [8],95% (active)
same,growth inhibition,[2]; [7],1%
same,growth inhibition,[2]; [8],96% (active)
same,growth inhibition,[3]; [7],14%
same,growth inhibition,[3]; [8],97% (active)
same,growth inhibition,[4]; [7],1%
same,growth inhibition,[4]; [8],87% (active)
same,growth inhibition,[6]; [7],2%
same,growth inhibition,[6]; [8],97% (active)
same,growth inhibition,[5]; [7],-40%
same,growth inhibition,[5]; [8],94% (active)
C/C(=N\NC(=S)N1CCCCCC1)c1nccnc1C,growth inhibition,[1]; at 50.0 µM unless noted,85.7% (active)
same,growth inhibition,[2]; at 50.0 µM unless noted,90.5% (active)
same,growth inhibition,[3]; at 50.0 µM unless noted,89.7% (active)
same,growth inhibition,[4]; at 50.0 µM unless noted,86.5% (active)
same,growth inhibition,[6]; at 50.0 µM unless noted,87.4% (active)
C=C1C(=O)OC2/C=C(\COC(C)=O)CCC(OC(C)=O)C3=CC(OC3=O)C12 (stereo not drawn),growth inhibition,[1]; at 50.0 µM unless noted,-0.4%
same,growth inhibition,[2]; at 50.0 µM unless noted,10.4%
same,growth inhibition,[3]; at 50.0 µM unless noted,-22.2%
same,growth inhibition,[4]; at 50.0 µM unless noted,-6.5%
same,growth inhibition,[6]; at 50.0 µM unless noted,-30.1%
COC1=C2CC(C)CC(OC)C(O)C(C)/C=C(\C)C(OC(N)=O)C(OC)/C=C\C=C(/C)C(=O)NC(=C(/C=N/N3CCCCC3)C1=O)C2=O (stereo not drawn),growth inhibition,[1]; at 50.0 µM unless noted,17.4%
same,growth inhibition,[2]; at 50.0 µM unless noted,10.3%
same,growth inhibition,[3]; at 50.0 µM unless noted,-13.9%
same,growth inhibition,[4]; at 50.0 µM unless noted,-15.7%
same,growth inhibition,[6]; at 50.0 µM unless noted,-12.8%
Cc1[nH]n(-c2ccc(Cl)cc2)c(=O)c1N=Nc1cccc(C(F)(F)F)c1,growth inhibition,[1]; at 50.0 µM unless noted,21.8%
same,growth inhibition,[2]; at 50.0 µM unless noted,2.05%
same,growth inhibition,[3]; at 50.0 µM unless noted,2.1%
same,growth inhibition,[4]; at 50.0 µM unless noted,7.45%
same,growth inhibition,[6]; at 50.0 µM unless noted,-2.05%
same,growth inhibition,[5]; at 50.0 µM unless noted,2%
